Laboratory results: PubChem BioAssay AID504832 (National Center for Advancing Translational Sciences (NCATS), 2011)
The whole screen tested about 310,000 compounds, of which about 18,000 (5.8%) were called active. Roughly 22% stayed inconclusive and do not appear here. The sample holds actives, similar compounds and a random draw of the others, so the mix is not that of the screen. Unmarked numbers belong to inactive results. Calls follow the shape of the dose curve; as a rule, active = well fitted inhibition curve with a large enough effect; inconclusive = small, poorly fitted or top-dose-only effect, or another doubt; inactive = no such curve, though single readings can be large or run the other way.

Assay: Primary qHTS for delayed death inhibitors of the malarial parasite plastid, 48 hour incubation
Details: P. falciparum luciferase growth in erythrocytes; series mostly up to 28.7 µM; activity change, negative = inhibition: at the top concentration
In short: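 Read-out is firefly luciferase luminescence from an integrated reporter in P. falciparum, so falling signal marks reduced parasite growth. Infected erythrocytes were at 2% hematocrit and 0.1% parasitemia (final) in Albumax-supplemented RPMI 1640.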
% is scaled to controls: 0 for no effect and ±100 for the full control effect; potency is read from the fitted curve at half-maximal effect.

SMILES	Potency	activity change, negative = inhibition [%]
O=C(N/C(=C\c1ccc(O)cc1)C(=O)N1CCCCC1)c1ccccc1	–	31.2
CC(C)C(=O)Nc1c2c(nn1-c1ccccc1)CSC2	–	6.94
Cc1ccc(C(=O)c2ccc(N3CCN(C)CC3)c([N+](=O)[O-])c2)cc1	–	1.89
CCc1ccc(C(=O)OCC(=O)Nc2cccc(S(=O)(=O)NC3=NCCCCC3)c2)cc1	10.4 µM (active)	–
CCc1ccc2c(c1)cc(CN(C(=S)Nc1ccccc1Cl)C1CC1)c1nnnn12	6.57 µM (active)	–
Cc1nnc(N/N=C/C2CC=CCC2)[nH]c1=O (stereo unspecified)	–	1.81
Cc1cc2c(cc1C)[n+](C)cn2CC(O)COCC1CC=CCC1 (stereo unspecified)	2.94 µM (active)	–
O=C(CSc1nnc2scc(-c3ccc(F)cc3)n12)NCc1ccco1	–	-10.2
CCC(C)C(N=C1NS(=O)(=O)c2ccccc21)C(=O)N1CCC(C)CC1 (stereo unspecified)	–	-15
CCOc1ccc(C(O)Cc2nc3ccccc3n2C)cc1 (stereo unspecified)	–	48.9
Cc1ccc2nnn(Cc3cccc(C(C)(C)C)c3O)c2c1	11.7 µM (active)	–
CSc1nnc2ccc(-c3ccc(C)cc3)nn12	–	30.7
CC(NCC(=O)Nc1ccccc1C(=O)NC1CC1)c1ccccc1Cl (stereo unspecified)	9.28 µM (active)	–
CSc1ccc(S(=O)(=O)N2CCC(C(=O)NCc3ccncc3)CC2)cc1	–	73.5
O=C(NCC(=O)N1CCN(c2ncc(C(F)(F)F)cc2Cl)CC1)c1ccc(Br)o1	–	-23
CC(C)Cc1nnc(NC(=O)CCc2ccccc2)s1	–	-16.9
N#CCCN(C(=O)COC(=O)C1CCN(c2ccc(C(F)(F)F)cn2)CC1)c1ccc(F)cc1	–	-1.84
CCOC(=O)c1cc(S(=O)(=O)NCCc2ccc(OC)c(OC)c2)cn1C	–	-14.8
COC(=O)c1c(NC(=O)COc2ccc(Cl)cc2Cl)sc2c1CC(C)(C)NC2(C)C	8.28 µM (active)	–
O=C(CCN1C(=O)[C@@H]2Cc3ccccc3CN2C1=O)NCCc1ccccc1	–	0.996
COc1ccc(Cl)cc1NC(=O)C1CC(=O)N(c2ccc(F)cc2)C1 (stereo unspecified)	–	8.24
CC(=O)N1CCN(CC(C)(C)NS(=O)(=O)c2ccc(C)cc2)CC1	–	6.55
COc1cccc(CNC(=O)CCC2CCCN(C(=O)c3cc(C)[nH]n3)C2)c1 (stereo unspecified)	–	0
Cc1cccc(C(=O)Nc2ccc(Oc3cnccn3)cc2)c1	–	51.8
O=C(CN1CCN(S(=O)(=O)c2ccc(F)cc2)CC1)Nc1ccccc1F	–	-3.52
Cc1ccc(S(=O)(=O)N(C)c2ccc(OCC(=O)OCC(=O)N(CC#N)c3ccccc3)cc2)cc1	–	-18.1

SMILES	Potency	activity change, negative = inhibition [%]
Cc1ccc(-n2[nH]c(C)c(/C=N/N3C(=O)c4cccc5cccc(c45)C3=O)c2=O)cc1	–	-9.64
COc1ccc(C(CCNCc2ccccc2F)c2ccc(F)cc2)cc1 (stereo unspecified)	7.38 µM (active)	–
Cc1c(NC(=O)CSCc2ccccc2)cccc1C(=O)O	–	60.5
c1ccc2sc(SNC3CCCCC3)nc2c1	–	0.0777
CC(C)(C)c1csc(NC2=NS(=O)(=O)c3ccccc32)n1	–	129
COc1cc(OC)c(NC(=O)c2ccc(Br)o2)cc1Cl	8.28 µM (active)	–
CCOC(=O)C1CCCN(CCSc2ccc(C)cc2)C1 (stereo unspecified)	–	32.6
CCN(CC(=O)NCC(=O)Nc1cccc(C)c1C)Cc1ccccc1	–	-14.2
CCc1nc(N2CCN(c3nc(C)cc(C)n3)CC2)c2oc3ccccc3c2n1	–	16.9
COc1ccc2c(c1)C=CC1(O2)N(CCO)c2ccccc2C1(C)C (stereo unspecified)	13.1 µM (active)	–
CC(=O)Nc1ccc(S(=O)(=O)N2CCC(C(=O)N[C@@H](Cc3ccccc3)C(=O)O)CC2)cc1	–	15.3
S=C(Nc1ccc(Br)cc1)NC1CCN(Cc2ccccc2)CC1	11.7 µM (active)	–
CCc1cccc(NC(=O)COC(=O)c2cc(=O)c3ccccc3o2)c1	–	22.4
CCCCn1c(N)c(N(CCOC)C(=O)c2oc3ccc(OC)cc3c2C)c(=O)[nH]c1=O	–	-10.5
CCc1ccc(NC(=O)C(=O)NNC(=O)c2cccs2)cc1	–	74.2
O=C(O)CSc1ccc(S(=O)(=O)N2CCCC2)cn1	–	5
O=C(CCCCCn1c(=O)[nH]c2ccccc2c1=O)NCCc1c[nH]c2ccccc12	8.28 µM (active)	–
COc1ccc(C)cc1NC(=O)CSc1nnc(CC(=O)Nc2ccccc2F)n1C	–	-53.1
Cc1ccc(C(=O)OCC(=O)N2CC(C)CC(C)C2)cc1S(=O)(=O)N1CCCCC1 (stereo unspecified)	–	1.05
CC(=O)Cn1cnc2c(cnn2-c2ccccc2)c1=O	–	39.5
CC(CCc1ccc(O)cc1)NCc1ccc(Cl)cc1Cl (stereo unspecified)	–	2.85
O=C(CNS(=O)(=O)c1ccccc1)N1CCN(C(=O)c2ccco2)CC1	–	39.3
CC(=O)NCCc1ccc(S(=O)(=O)Nc2ccc(C)c(S(=O)(=O)N3CCOCC3)c2)cc1	–	0
COc1ccc(C(CC(=O)N2CCN(c3ccccc3)CC2)c2c(O)cc(OC)cc2OC)cc1 (stereo unspecified)	10.4 µM (active)	–
COc1ccc(NC(=O)CSc2nc(SC)ns2)c(OC)c1	–	152
